Holding throughout (assay): NCI-60 one-dose screen, 48 h (100 = growth as untreated, 0 = no growth, -100 = all killed)
Conditions in all cases: 10 µM unless noted

The subject of test [1] is NCI-H23 lung.
Test [2] deals with NCI-H226 lung.
Test [3] deals with NCI-H322M lung.
Test [4] has as its system HOP-62 NSCLC.
Test [5] has as its system NCI-H460 lung.
Test [6] relates to HOP-92 NSCLC.
For test [7], the system named is NCI-H522 lung.
Test [8] relates to A549/ATCC NSCLC.
Test [9] deals with 786-0 renal.
Test [10] has as its system COLO 205 colon.
Test [11] concerns DU-145 prostate.
In test [12] the test system is K-562 leukemia.
The test system of test [13] is MALME-3M melanoma.
Test [14] concerns RXF 393 renal.
For test [15], the system named is SF-268 CNS.
Test [16] concerns SF-295 CNS.
Test [17] deals with SF-539 CNS.
Test [18] relates to UACC-257 melanoma.
Test [19] deals with M14 melanoma.
Test [20] relates to MDA-MB-231 breast.

We go through 8 compounds from PubChem BioAssay (NCI).

Molecules are shown by their SMILES. About 83,000 compounds went through this panel and 20% of them were active in at least one assay; those are over-represented in the sample as a whole.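 Single-dose data. Exposure time 48 hours. Values below 10 considered active.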 Values without a mark were called inactive. Active and inactive are the calls of the source.

As to `C1C[S+]2CC[S+]1CC2`, the growth is 97.9% in test [1]; 98.3% in test [2]; 111% in test [3]; 104% in test [4]; 101% in test [5]; 111% in test [6]. Besides, the growth in [7] was 98.5%; in [8] it was 98.9%; in test [9] it was 111%; in test [10], 116%; in test [11], 105%; in test [12], 104%. Besides, the growth in test [13] was 99.9%; in test [14] it was 106%; in [15], 102%; in test [16], 99%; in test [17], 108%; in test [18], 94.9%. Also, in test [19], the growth was 101%.
Turning to `CC(C)N1CC(=O)N2CSCC2C1=O` (stereo unspecified), the growth in test [1] is 111%; in test [2], 104%; in [3], 115%; in [4] it was 111%; in [5], 108%; in test [6], 126%. The growth is 102% in test [7]; 103% in test [8]; 107% in [9]; 114% in test [10]; 107% in [11]; 104% in [12]. The growth in test [20] was 120%; in test [14], 104%; in test [15], 106%; in [16] it was 105%; in [17], 97.6%; in test [18], 108%. For the same compound, the growth in test [19] was 104%.
`C/C(=N\N=C(/C)c1cccc([N+](=O)[O-])c1)c1cccc([N+](=O)[O-])c1`: the growth is 90.3% in test [1]; 111% in test [2]; 96.1% in test [3]; 74.3% in test [4]; 86.4% in test [5]; 87.5% in test [6]. Besides, the growth in test [7] was 57.3%; in [8], 79.3%; in test [9], 77.4%; in test [10], 79.8%; in test [11], 95.3%; in [12], 98.3%. In addition, the growth was 85% in test [13]; 93.9% in [14]; 80.2% in [15]; 95.8% in [16]; 93.4% in [17]; 87.6% in test [18]. In test [19], the growth is -36.5% (active).
Consider `CCOC(=N)CC(=O)Nc1cccc(C)c1Cl`, for which the growth in test [1] is 100%; in test [2] it was 84.5%; in [3], 99.6%; in test [4], 102%; in test [5] it was 105%; in [6], 89.1%. Besides, the growth in [7] is 110%; in test [8], 106%; in test [9], 106%; in test [10], 100%; in test [11], 107%; in test [12], 122%. In addition, the growth in [20] was 89.5%; in test [14] it was 97.5%; in test [15], 101%; in test [16] it was 97.2%; in [17], 99.6%; in [18], 103%. The growth in [19] is 94.9%.
`C=COC(=O)CCOCC(CC)CCCC` (stereo unspecified): the growth in [1] is 105%; in test [2], 98.7%; in [3], 98.7%; in [4] it was 97.3%; in test [5] it was 106%; in test [6], 111%. In addition, the growth in [7] is 109%; in [8], 89.6%; in [9], 91.2%; in test [10] it was 111%; in [11], 96.5%; in [12], 92.9%. Besides, the growth in test [20] is 106%; in test [14], 108%; in test [15], 99.5%; in test [16], 102%; in [17], 105%; in test [18], 108%.
For the compound `CSc1nc2[nH]ncc2c(=O)[nH]1`, the growth in test [1] is 94.8%; in test [2], 91.4%; in test [3], 108%; in test [4] it was 101%; in test [5] it was 98.8%; in [6], 106%. The growth in test [7] is 99.9%; in test [8] it was 111%; in [9] it was 101%; in test [10], 107%; in [11], 104%; in [12] it was 113%. The growth in test [13] is 101%; in [14], 92.6%; in test [15] it was 95.2%; in test [16], 96.2%; in test [17], 96%; in [18], 109%. Moreover, the growth in [19] was 92.1%.
For the compound `CC(C)C(C)(C)C(=O)C(C)(C)C(C)(C)C`, the growth in test [1] was 90.6%; in [2], 90.5%; in test [3] it was 97.9%; in test [4] it was 103%; in test [5] it was 101%; in [6] it was 88.3%. Besides, the growth is 92.4% in [7]; 93.3% in [8]; 108% in [9]; 104% in test [10]; 107% in [11]; 96.8% in test [12]. In addition, the growth in test [13] was 92.6%; in test [14] it was 104%; in [15], 102%; in [16], 95.8%; in test [17], 98.8%; in test [18], 92.6%. In addition, the growth in test [19] was 114%.
Turning to `CN(C)c1ccc(/C=C/C(=O)c2ccc(NC(N)=O)cc2)cc1`, the growth in test [1] is 96.9%; in test [2], 104%; in [3], 97%; in test [4], 94.1%; in test [5] it was 102%; in [6], 103%. Moreover, the growth in test [7] is 95.3%; in test [8], 84.5%; in test [9], 97.1%; in test [10], 112%; in test [11] it was 98.8%; in [12], 64.6%. Also, the growth in test [13] was 82.3%; in test [14], 107%; in test [15] it was 99%; in test [16], 98.8%; in test [17] it was 81.1%; in [18], 89.9%. Further, the growth in test [19] was 86.8%.
